From PubChem BioAssay AID1159580 (chemical genetic matrix, 2015)
Out of some 5,500 compounds screened, about 2,000 (36%) were called active. Roughly 18% stayed inconclusive and do not appear here. Rule as the data show it: active = normalized growth mostly below about 0.91 (no sharp cut-off); inconclusive = no clear call, values can overlap the other calls; inactive = mostly above about 0.92. Some of the results follow.

Assay: chemical genetic growth profiling, strain panel (AID 1159580);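 also: tested at 20 µM; growth read once vehicle control cultures reached saturation at 30 °C; 1 = growth at the plate median or of vehicle wells; lower values mean less growth of the strain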
Conditions: S. cerevisiae deletion strains, growth OD

Measured: normalized growth

CC(C)=CCCC(C)[C@@H]1CC[C@]2(C)C3=C(CC[C@@]12C)C1(C)CC[C@H](O)C(C)(C)C1CC3 (some centres undefined)
inactive: locus YJL187C, strain SWE1 (second series), stronger effect = lower value 0.995 | locus YJL187C, strain SWE1, stronger effect = lower value 1.06 | locus YJR066W, strain TOR1, stronger effect = lower value 0.866 | locus YKL068W, stronger effect = lower value 1.04 | locus YKL085W, strain MDH1 (second series), stronger effect = lower value 1.03 | locus YKL085W, strain MDH1, stronger effect = lower value 1.03 | locus YKL160W, strain elf1, stronger effect = lower value 1.03 | locus YKR001C, strain vps1, stronger effect = lower value 0.979 | locus YLL001W, strain dnm1, stronger effect = lower value 1.07 | locus YLL041C, strain sdh2, stronger effect = lower value 1.06 | locus YLR027C, strain aat2, stronger effect = lower value 1.07 | locus YLR039C, strain RIC1, stronger effect = lower value 1.24 | locus YLR058C, strain SHM2, stronger effect = lower value 0.996 | locus YLR102C, strain apc9, stronger effect = lower value 1.05 | locus YLR113W, strain HOG1, stronger effect = lower value 0.866 | locus YLR221C, strain rsa3, stronger effect = lower value 1.06 | locus YLR258W, strain gsy2, stronger effect = lower value 1.07 | locus YLR268W, strain sec22, stronger effect = lower value 0.973 | locus YLR320W, strain mms22, stronger effect = lower value 1.05 | locus YLR330W, strain CHS5, stronger effect = lower value 1.06 | locus YLR342W, strain FKS1, stronger effect = lower value 1.05 | locus YLR357W, strain rsc2, stronger effect = lower value 1.13 | locus YLR370C, strain arc18, stronger effect = lower value 1.07 | locus YLR371W, strain rom2, stronger effect = lower value 1.06 | locus YLR384C, strain iki3, stronger effect = lower value 1.07 | locus YLR418C, strain cdc73, stronger effect = lower value 1.15 | locus YML016C, strain PPZ1, stronger effect = lower value 1.06 | locus YML032C, strain rad52, stronger effect = lower value 0.946 | locus YML120C, strain ndi1, stronger effect = lower value 1.03 | locus YML124C, strain tub3, stronger effect = lower value 1.06 | locus YMR058W, strain fet3, stronger effect = lower value 1 | locus YMR078C, strain ctf18, stronger effect = lower value 1.08 | locus YMR125W, strain sto1, stronger effect = lower value 1.07 | locus YMR129W, stronger effect = lower value 1.06 | locus YMR205C, strain PFK2, stronger effect = lower value 1.04 | locus YMR223W, strain ubp8, stronger effect = lower value 0.971 | locus YMR231W, strain pep5, stronger effect = lower value 1.04 | locus YNL067W, strain RPL9B, stronger effect = lower value 1.02 | locus YNL071W, strain lat1, stronger effect = lower value 1.04 | locus YNL128W, strain TEP1, stronger effect = lower value 0.996 | locus YNL183C, strain NPR1, stronger effect = lower value 0.846 | locus YNL209W, strain ssb2, stronger effect = lower value 1.06 | locus YNL248C, strain rpa49, stronger effect = lower value 1.01 | locus YNL250W, strain rad50, stronger effect = lower value 0.996 | locus YNL271C, strain bni1, stronger effect = lower value 1.01 | locus YNL298W, strain CLA4, stronger effect = lower value 0.917 | locus YNL307C, strain MCK1, stronger effect = lower value 1.03 | locus YNL322C, strain KRE1 (second series), stronger effect = lower value 1.08 | locus YNR049C, strain mso1, stronger effect = lower value 1.08 | locus YNR052C, strain pop2, stronger effect = lower value 0.968 | locus YOL012C, strain htz1 1.41 | locus YOR001W, strain rrp6, stronger effect = lower value 1.02 | locus YOR061W, strain CKA2, stronger effect = lower value 0.994 | locus YOR069W, strain VPS5, stronger effect = lower value 1.05 | locus YOR070C, strain gyp1, stronger effect = lower value 1.05 | locus YOR083W, strain WHI5, stronger effect = lower value 0.994 | locus YOR106W, strain vam3, stronger effect = lower value 0.939 | locus YOR136W, strain idh2, stronger effect = lower value 1.02 | locus YOR144C, strain elg1, stronger effect = lower value 1.02 | locus YOR231W, strain MKK1, stronger effect = lower value 0.874 | locus YOR270C, strain vph1, stronger effect = lower value 0.839 | locus YOR290C, strain snf2, stronger effect = lower value 0.992 | locus YOR316C, strain cot1, stronger effect = lower value 1.06 | locus YPL051W, strain arl3, stronger effect = lower value 1.02 | locus YPL078C, strain atp4, stronger effect = lower value 1.02 | locus YPL240C, strain hsp82, stronger effect = lower value 1.05 | locus YPL256C, strain CLN2, stronger effect = lower value 0.994 | locus YPR119W, strain clb2, stronger effect = lower value 1.07 | locus YPR141C, strain kar3, stronger effect = lower value 1.05 | locus YPR163C, strain tif3, stronger effect = lower value 0.975 | locus YPR167C, strain met16, stronger effect = lower value 1.03 | strain wtn01, stronger effect = lower value 0.949
active: locus YKL009W, strain mrt4, stronger effect = lower value 0.775 | locus YKR026C, strain gcn3, stronger effect = lower value 1.09 [resistant] | locus YKR091W, strain srl3, stronger effect = lower value 1.1 [resistant] | locus YLL026W, stronger effect = lower value 1.07 [resistant] | locus YLR262C, strain YPT6 (second series), stronger effect = lower value 0.822 | locus YMR307W, strain GAS1, stronger effect = lower value 1.42 [resistant] | locus YNL233W, strain BNI4, stronger effect = lower value 1.13 [resistant] | locus YOL147C, strain pex11, stronger effect = lower value 1.1 [resistant] | locus YOR080W, strain dia2, stronger effect = lower value 1.09 [resistant] | locus YOR184W, strain ser1, stronger effect = lower value 0.85 | locus YOR265W, strain rbl2, stronger effect = lower value 1.07 [resistant] | locus YPL106C, strain sse1, stronger effect = lower value 1.26 [resistant]
